According to ChEMBL document CHEMBL1961873, “Compounds: GSK PKIS; Assays: Nanosyn kinase panel” (2012):
“And” between values parts separate entries of the source, which are not always exact repeats. Identical values can stand only once.

Assays:
[1] = target: RAF proto-oncogene serine/threonine-protein kinase (Homo sapiens) (UniProt P04049); conditions: at 1 µM;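 also: values are the mean percent inhibition of CRAF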
[2] = target: T1, Interleukin-1 receptor-associated kinase 4 (Homo sapiens) (UniProt Q9NWZ3); conditions: at 0.1 µM
T1 sequence (whole entry): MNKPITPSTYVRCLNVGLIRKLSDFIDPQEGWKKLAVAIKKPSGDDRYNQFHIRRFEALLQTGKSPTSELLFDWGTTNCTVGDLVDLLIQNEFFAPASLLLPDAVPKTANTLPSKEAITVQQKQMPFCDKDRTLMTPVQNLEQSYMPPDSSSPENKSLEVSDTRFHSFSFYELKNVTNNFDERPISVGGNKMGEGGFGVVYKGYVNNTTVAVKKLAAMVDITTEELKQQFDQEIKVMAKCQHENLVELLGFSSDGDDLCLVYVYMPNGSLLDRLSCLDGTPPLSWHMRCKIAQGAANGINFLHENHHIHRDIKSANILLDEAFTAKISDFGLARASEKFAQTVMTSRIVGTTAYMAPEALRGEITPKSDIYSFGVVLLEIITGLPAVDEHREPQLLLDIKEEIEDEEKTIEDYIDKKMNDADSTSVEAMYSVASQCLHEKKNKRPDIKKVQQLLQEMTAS

[3] = target: T1, Interleukin-1 receptor-associated kinase 4 (Homo sapiens); conditions: at 1 µM
[4] = target: Leucine-rich repeat serine/threonine-protein kinase 2 (Homo sapiens) (UniProt Q5S007); conditions: at 0.1 µM
Chain of Leucine-rich repeat serine/threonine-protein kinase 2 (Homo sapiens) (Q5S007 whole entry): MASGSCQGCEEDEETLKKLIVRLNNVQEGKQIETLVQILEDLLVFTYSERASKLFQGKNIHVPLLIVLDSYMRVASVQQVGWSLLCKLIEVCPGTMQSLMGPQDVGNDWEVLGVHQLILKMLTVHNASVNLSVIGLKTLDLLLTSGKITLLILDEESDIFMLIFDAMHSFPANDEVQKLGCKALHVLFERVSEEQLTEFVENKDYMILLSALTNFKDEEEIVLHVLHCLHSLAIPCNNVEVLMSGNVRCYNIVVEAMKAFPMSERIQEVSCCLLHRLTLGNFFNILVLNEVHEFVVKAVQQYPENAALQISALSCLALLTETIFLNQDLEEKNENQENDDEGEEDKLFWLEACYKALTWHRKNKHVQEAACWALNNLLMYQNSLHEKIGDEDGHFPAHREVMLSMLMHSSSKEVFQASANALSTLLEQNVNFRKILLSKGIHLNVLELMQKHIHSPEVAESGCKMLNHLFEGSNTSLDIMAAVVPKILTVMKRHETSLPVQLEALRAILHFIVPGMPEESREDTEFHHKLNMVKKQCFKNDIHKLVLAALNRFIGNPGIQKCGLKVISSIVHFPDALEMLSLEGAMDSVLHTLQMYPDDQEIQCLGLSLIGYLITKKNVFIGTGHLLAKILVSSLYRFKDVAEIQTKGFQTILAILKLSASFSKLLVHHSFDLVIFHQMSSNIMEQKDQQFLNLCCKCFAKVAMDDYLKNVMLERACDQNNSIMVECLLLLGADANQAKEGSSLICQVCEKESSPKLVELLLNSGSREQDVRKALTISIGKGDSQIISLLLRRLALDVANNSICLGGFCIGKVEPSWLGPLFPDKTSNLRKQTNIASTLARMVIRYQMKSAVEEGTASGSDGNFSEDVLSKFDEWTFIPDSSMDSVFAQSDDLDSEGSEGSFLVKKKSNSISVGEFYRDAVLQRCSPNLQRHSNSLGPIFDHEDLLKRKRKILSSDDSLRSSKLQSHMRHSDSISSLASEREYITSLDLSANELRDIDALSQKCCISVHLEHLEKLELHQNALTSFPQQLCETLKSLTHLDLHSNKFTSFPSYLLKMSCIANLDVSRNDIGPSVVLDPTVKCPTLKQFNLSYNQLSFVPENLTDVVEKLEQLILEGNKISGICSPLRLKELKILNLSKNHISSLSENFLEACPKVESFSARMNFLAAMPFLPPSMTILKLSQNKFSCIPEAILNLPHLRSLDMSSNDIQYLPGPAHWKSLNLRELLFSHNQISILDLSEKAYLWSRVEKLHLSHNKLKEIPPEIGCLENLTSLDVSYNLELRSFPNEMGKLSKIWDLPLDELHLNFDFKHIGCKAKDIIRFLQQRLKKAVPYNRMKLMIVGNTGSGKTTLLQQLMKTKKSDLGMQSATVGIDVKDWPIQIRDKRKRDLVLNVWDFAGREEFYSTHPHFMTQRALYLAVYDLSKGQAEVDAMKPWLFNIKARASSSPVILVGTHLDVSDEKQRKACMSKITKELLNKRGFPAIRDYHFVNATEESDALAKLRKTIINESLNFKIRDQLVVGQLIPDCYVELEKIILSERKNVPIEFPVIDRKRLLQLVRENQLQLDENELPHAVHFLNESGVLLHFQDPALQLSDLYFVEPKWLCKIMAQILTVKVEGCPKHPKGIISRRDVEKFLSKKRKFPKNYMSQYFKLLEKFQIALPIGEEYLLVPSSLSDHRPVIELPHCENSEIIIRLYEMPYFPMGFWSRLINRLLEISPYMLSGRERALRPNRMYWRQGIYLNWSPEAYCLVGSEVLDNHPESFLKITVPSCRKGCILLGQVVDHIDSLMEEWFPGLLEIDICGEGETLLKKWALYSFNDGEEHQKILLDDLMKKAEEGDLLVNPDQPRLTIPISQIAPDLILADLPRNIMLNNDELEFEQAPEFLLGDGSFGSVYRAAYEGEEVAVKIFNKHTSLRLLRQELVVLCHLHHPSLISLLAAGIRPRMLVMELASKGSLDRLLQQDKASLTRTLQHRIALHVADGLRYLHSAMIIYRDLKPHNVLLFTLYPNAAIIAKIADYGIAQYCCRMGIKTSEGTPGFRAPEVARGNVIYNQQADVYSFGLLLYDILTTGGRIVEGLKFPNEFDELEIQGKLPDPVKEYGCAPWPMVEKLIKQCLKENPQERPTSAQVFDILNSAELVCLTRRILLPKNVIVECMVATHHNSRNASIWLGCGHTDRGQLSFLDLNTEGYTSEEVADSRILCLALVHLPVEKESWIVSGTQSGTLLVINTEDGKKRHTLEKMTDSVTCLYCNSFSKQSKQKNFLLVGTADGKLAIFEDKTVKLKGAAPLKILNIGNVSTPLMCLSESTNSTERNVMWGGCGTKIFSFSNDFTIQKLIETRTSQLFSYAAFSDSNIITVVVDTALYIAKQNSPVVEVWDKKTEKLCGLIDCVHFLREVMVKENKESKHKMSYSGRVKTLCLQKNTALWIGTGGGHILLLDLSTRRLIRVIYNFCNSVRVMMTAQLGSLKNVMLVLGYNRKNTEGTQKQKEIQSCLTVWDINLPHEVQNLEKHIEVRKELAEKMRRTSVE

[5] = target: Leucine-rich repeat serine/threonine-protein kinase 2 (Homo sapiens) (UniProt Q5S007); conditions: at 1 µM
[6] = system: Leucine-rich repeat serine/threonine-protein kinase 2 (Homo sapiens), Q5S007 [G2019S]; conditions: at 0.1 µM
Chain of Leucine-rich repeat serine/threonine-protein kinase 2 (Homo sapiens), Q5S007 [G2019S] (Q5S007 whole entry G2019S): as the sequence (Q5S007 whole entry) above, with G2019S counted along it

[7] = system: Leucine-rich repeat serine/threonine-protein kinase 2 (Homo sapiens), Q5S007 [G2019S]; conditions: at 1 µM

Chain of RAF proto-oncogene serine/threonine-protein kinase (Homo sapiens) (P04049 whole entry): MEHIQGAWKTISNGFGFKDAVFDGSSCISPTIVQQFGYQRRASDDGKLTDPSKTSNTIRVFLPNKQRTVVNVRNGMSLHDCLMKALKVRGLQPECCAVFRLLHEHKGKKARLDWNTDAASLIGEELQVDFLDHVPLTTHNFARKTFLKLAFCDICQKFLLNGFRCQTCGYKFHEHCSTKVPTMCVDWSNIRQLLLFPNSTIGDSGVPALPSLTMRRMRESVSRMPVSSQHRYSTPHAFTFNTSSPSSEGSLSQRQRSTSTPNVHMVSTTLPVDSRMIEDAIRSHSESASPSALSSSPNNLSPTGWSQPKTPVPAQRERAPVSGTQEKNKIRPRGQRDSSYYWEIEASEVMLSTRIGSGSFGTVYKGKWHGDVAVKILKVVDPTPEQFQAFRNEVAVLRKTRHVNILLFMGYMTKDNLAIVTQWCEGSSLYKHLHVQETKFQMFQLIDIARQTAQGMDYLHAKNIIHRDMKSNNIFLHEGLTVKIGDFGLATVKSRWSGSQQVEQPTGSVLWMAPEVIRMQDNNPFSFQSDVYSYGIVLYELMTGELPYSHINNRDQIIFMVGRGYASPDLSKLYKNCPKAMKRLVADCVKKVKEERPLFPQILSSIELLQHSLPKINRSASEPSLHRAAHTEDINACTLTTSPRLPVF

Row | Structure (SMILES) | inhibition [1] | inhibition [2] | inhibition [3] | inhibition [4] | inhibition [5] | inhibition [6] | inhibition [7]
1 | NS(=O)(=O)c1cccc(N/C=C2\C(=O)Nc3ccccc32)c1 | 2.59% | 2.9% | 2.37% | 3.41% | 15.8% | 6.57% | 34%
2 | CS(=O)(=O)CCNCc1ccoc1-c1ccc2ncnc(Nc3ccc(OCc4ccccc4)cc3)c2c1 | -1.65% | 0.62% | 1.15% | 1.37% | 3.82% | 2.44% | 2.57%
3 | CNC(=O)c1cncc(/C=C/c2ccccc2C)c1 | -2.68% | -0.44% | 2% | 3.81% | 6.67% | 4.65% | 9.68%
4 | Fc1ccc(Nc2nccc(-c3c(-c4ccc(C(F)(F)F)cc4)nn4ncccc34)n2)cc1F | 1.86% | -4.78% | 1.81% | 5.42% | 7.08% | 5.93% | 10.4%
5 | NS(=O)(=O)c1ccc(N/N=C2\C(=O)Nc3ccc(C(=O)NCc4ccncc4)cc32)cc1 | -3.37% | -2.46% | 1.57% | 5.05% | 11.6% | 6.07% | 30.8%
6 | CS(=O)(=O)CCNCc1ccc(-c2ccc3ncnc(Nc4ccc(OCc5ccccc5)cc4)c3c2)o1 | 2.22% | 1.54% | 1.78% | 3.3% | 6.64% | 2.93% | 7.35%
7 | COc1cccc(-n2ncc3c(N/N=C/c4ccc(C(=O)NCCN(C)C)cc4)ncnc32)c1 | 1.13% | -3.06% | 1.87% | 8.48% | 17.2% | 12.5% | 49.6%
8 | CC1=C(C(=O)Nc2ccc3[nH]nc(C)c3c2)C(c2ccc(C(F)(F)F)cc2)CC(=O)N1 (configuration not stated) | -1.39% | -3.01% | 1.5% | 5.54% | 21.3% | 9.85% | 49.5%
9 | Nc1ncnc2occ(-c3ccc(NC(=O)Nc4cc(C(F)(F)F)ccc4F)cc3)c12 | -6.08% and -5.86% | -1.81% and -1.2% | 1.77% and -0.37% | 13.6% and 6.55% | 18.1% and 19.4% | 8.38% and 6.37% | 35.4% and 28.6%
10 | O=C(O[C@H]1CN[C@H](C#Cc2cc3ncnc(Nc4ccc5c(cnn5Cc5ccccc5)c4)c3s2)C1)N1CCOCC1 | -1.71% | -1.41% | -0.48% | 1.16% | 4.4% | 3.12% | 4.15%
11 | COc1ccc(Nc2ncc(-c3ccccc3)o2)cc1OC | 3.96% | 2.27% | 2.28% | 1.05% | 13.2% | 3.5% | 22.9%
12 | c1cnn2ncc(-c3ccnc(NCCCN4CCOCC4)n3)c2c1 | -5.16% | 2.04% | 1.39% | 1.69% | 1.57% | 2.1% | 5.03%
13 | COc1ccc(-c2nn3ncccc3c2-c2ccnc(Nc3ccc(F)c(F)c3)n2)cc1 | -4.25% | -0.54% | 1.76% | 5.52% | 9.6% | 6.22% | 7.92%
14 | COc1cccc(Nc2nccc(-c3cnn4ncccc34)n2)c1 | -1.47% | 0.48% | 11.1% | 9.98% | 21.1% | 13.3% | 54.8%
15 | COc1cc(Nc2ncc(-c3ccccc3)o2)cc(OC)c1 | -1.38% | 2.03% | 2.83% | 0.94% | 6.82% | 2.33% | 12.5%
16 | CC1(C)CC(n2cnc(-c3ccc(F)cc3)c2-c2ccnc(N)n2)CC(C)(C)N1 | 2.12% | 4.73% | 0.49% | 0.31% | 5.05% | 2.37% | 6.19%

Row | Structure (SMILES) | inhibition [1] | inhibition [2] | inhibition [3] | inhibition [4] | inhibition [5] | inhibition [6] | inhibition [7]
17 | Fc1cccc(COc2ccc(Nc3ncncc3C#Cc3ccccc3)cc2Cl)c1 | 5.17% | 0.71% | 2.43% | 3.65% | 7.01% | 4.05% | 6.17%
18 | COc1cc(N2CCN(C(C)C)CC2)ccc1Nc1nc(Nc2cccc(F)c2C(=O)O)c2cc[nH]c2n1 | 0.19% | 2.04% | 2.25% | 6.61% | 16.3% | 19% | 59.3%
19 | CC(C)c1ccc(-c2cc(-c3c[nH]nc3-c3ccccn3)ccn2)cc1 | 1.4% | 1.27% | 0.36% | 2.9% | 4.8% | 1.2% | 7.15%
20 | CCOc1ccc2c(-c3ccnc(Nc4cc(OC)cc(C(F)(F)F)c4)n3)cnn2n1 | -1.65% | -3.8% | 0.63% | 1.55% | 5.25% | 3.62% | 12.8%
21 | CCCNc1cccc(-n2ncc3c(N/N=C/c4ccncc4)ncnc32)c1 | -3.81% | 2.03% | 0.71% | 3.27% | 12.2% | 5.55% | 37.8%
22 | OCCCNc1nccc(-c2c(-c3ccc(F)cc3)nn3cc(C(F)(F)F)ccc23)n1 | -7.33% | -1.58% | 1.48% | 5.02% | 7.46% | 2.62% | 7.85%
23 | CS(=O)(=O)Nc1ccc(-c2cc(-c3ccccc3)cc(C(N)=O)c2N)cc1 | -4.37% | 0.55% | 1.37% | 1.64% | 4.15% | 3.87% | 5.66%
24 | O=C(Nc1n[nH]c2nnc(-c3cccnc3)cc12)C1CC1 | -3.13% | -0.42% | -0.13% | 0.99% | 4.69% | 2.42% | 5.79%
25 | CCS(=O)(=O)c1ccc(OC)c(Nc2ncc(-c3cccc(C(C)=O)c3)o2)c1 | 8.87% | -3.46% | 1.19% | 0.47% | 4.65% | 2.77% | 11.8%
26 | CCn1c(-c2nonc2N)nc2cncc(C(=O)NCCNC)c21 | 0.85% | 2.49% | 3.05% | 6.11% | 28.8% | 13% | 51.8%
27 | FC(F)(F)CNc1nccc(-c2cnn3ncccc23)n1 | -1% | 0.77% | 1.21% | 3.07% | 8.2% | 5.03% | 9.11%
28 | Cn1c(-c2nonc2N)nc2cnccc21 | 8.87% | 3.47% | 1.21% | 2.89% | 10.6% | 4.16% | 20.5%
29 | COC(=O)Nc1nc2cc(Oc3ccc(NC(=O)Nc4ccccc4)cc3)ccc2[nH]1 | 17.3% | 2.38% | 0.86% | 3.5% | 6.86% | 3.61% | 4.1%
30 | NS(=O)(=O)c1ccc(N/N=C2\C(=O)Nc3cccc(CCc4ccncc4)c32)cc1 | -2.61% | -0.38% | 0.01% | 6.21% | 9.58% | 8.14% | 12.9%
31 | Nc1nonc1-c1nc2cnccc2n1C1CC1 | 5.43% and 2.92% | -0.18% and 2.38% | 2.91% and 1.65% | 8.81% and 0.08% | 15.4% and 10.4% | 13.3% and 5.33% | 44.6% and 35%
